Data reported in paper PMC7862700, “An all-to-all approach to the identification of sequence-specific readers for epigenetic DNA modifications on cytosine”.

Key:
Assay in all cases: DAPPL (digital affinity profiling via proximity ligation, sequencing); 10 mM Tris-HCl pH 7.5, 50 mM NaCl, 1 mM DTT, 4% glycerol, room temperature, 30 min; GST-TFs on glutathione beads, 16-mer random dsDNA library, 0.1% formaldehyde crosslink after washing; high values mean tight binding
[1] = biological target: T1, FEV (Homo sapiens, UniProt Q99581 1-238); settings: protein: recombinant; tags: N-terminal GST; dsDNA, one strand shown
T1 sequence: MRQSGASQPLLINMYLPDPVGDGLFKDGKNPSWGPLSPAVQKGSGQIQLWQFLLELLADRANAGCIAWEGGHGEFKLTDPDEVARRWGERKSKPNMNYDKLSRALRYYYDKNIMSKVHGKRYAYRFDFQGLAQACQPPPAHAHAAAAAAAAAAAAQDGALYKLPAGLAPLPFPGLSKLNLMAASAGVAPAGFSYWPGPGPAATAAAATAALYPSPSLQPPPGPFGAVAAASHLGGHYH
Method in brief: (§1)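 Binding signal is each hexamer's read frequency for a factor divided by its frequency in the tag-only sample. The factors were GST-fused human transcription factors from yeast, captured on glutathione beads, DNA-barcoded and pooled with that sample. Pools were incubated with 200 nmole of a random double-stranded 16-mer DNA library in Tris/NaCl/DTT/glycerol buffer at room temperature for 30 min, then washed, crosslinked with 0.1% formaldehyde, proximity-ligated with BsaI/T4 ligase (1 h, 37 °C), PCR-amplified and sequenced on an Illumina NextSeq500.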

[2] = biological target: ETV5 (Homo sapiens, UniProt P41161 1-510); settings: protein: recombinant; tags: N-terminal GST; dsDNA, one strand shown
Sequence of ETV5 (P41161 whole entry): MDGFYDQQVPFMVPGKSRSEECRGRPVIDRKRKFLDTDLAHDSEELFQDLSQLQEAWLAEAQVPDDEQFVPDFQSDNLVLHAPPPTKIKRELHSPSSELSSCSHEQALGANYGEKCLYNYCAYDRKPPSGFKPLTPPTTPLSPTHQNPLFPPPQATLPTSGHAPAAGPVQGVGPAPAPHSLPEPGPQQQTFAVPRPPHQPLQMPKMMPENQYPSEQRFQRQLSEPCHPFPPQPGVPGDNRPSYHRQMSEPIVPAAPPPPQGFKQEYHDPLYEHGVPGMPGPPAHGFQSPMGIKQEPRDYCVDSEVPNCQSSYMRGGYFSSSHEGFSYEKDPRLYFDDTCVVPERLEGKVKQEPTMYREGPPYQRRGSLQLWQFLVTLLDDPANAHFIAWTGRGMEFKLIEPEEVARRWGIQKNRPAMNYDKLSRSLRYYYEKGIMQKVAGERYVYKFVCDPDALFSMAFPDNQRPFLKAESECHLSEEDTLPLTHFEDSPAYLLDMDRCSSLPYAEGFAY
Method in brief: as §1

[3] = biological target: HSF1 (Homo sapiens, UniProt Q00613 1-529); settings: protein: recombinant; tags: N-terminal GST; chain copies: 3; dsDNA, one strand shown
Sequence of HSF1 (Q00613 whole entry): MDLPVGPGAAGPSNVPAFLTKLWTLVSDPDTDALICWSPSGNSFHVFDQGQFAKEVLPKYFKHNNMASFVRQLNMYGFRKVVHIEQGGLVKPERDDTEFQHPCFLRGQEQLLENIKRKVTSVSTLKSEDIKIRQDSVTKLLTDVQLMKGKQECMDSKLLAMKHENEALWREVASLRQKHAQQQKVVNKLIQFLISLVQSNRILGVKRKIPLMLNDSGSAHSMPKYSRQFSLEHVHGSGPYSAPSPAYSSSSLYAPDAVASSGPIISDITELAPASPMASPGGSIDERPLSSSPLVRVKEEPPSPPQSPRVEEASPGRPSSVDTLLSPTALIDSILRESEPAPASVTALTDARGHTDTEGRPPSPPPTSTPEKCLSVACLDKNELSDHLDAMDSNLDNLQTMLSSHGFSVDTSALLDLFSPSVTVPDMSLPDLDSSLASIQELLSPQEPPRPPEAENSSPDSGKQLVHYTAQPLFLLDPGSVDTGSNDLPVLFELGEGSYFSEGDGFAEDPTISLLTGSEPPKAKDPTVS
Method in brief: as §1

[4] = biological target: T2, SPIC (Homo sapiens, UniProt Q8N5J4 1-248); settings: protein: recombinant; tags: N-terminal GST; dsDNA, one strand shown
T2 sequence: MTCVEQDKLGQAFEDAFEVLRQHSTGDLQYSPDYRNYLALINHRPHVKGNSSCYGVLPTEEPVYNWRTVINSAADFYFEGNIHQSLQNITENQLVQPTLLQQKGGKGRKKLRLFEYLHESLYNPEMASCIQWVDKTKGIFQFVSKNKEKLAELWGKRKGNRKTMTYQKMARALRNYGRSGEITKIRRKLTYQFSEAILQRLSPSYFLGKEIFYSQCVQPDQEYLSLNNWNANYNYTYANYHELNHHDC
Method in brief: as §1

[5] = biological target: ELF4 (Homo sapiens, UniProt Q99607 1-663); settings: protein: recombinant; tags: N-terminal GST; dsDNA, one strand shown
Sequence of ELF4 (Q99607 whole entry): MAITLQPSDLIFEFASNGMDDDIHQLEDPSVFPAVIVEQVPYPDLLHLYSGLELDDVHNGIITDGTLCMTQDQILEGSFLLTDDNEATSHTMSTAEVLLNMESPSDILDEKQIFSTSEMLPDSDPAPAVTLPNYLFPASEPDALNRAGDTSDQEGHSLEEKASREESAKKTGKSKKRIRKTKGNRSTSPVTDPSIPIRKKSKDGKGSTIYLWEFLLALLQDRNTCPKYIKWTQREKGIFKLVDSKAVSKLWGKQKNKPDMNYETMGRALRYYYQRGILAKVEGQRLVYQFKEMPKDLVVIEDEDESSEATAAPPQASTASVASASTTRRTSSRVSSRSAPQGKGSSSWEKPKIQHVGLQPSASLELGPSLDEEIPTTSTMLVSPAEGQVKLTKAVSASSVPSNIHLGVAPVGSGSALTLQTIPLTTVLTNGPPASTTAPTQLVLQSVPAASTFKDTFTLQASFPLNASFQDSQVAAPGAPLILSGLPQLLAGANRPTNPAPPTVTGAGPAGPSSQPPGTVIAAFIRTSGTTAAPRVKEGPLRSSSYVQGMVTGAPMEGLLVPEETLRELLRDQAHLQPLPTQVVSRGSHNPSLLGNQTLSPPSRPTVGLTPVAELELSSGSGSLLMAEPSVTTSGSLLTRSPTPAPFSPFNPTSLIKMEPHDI
Method in brief: as §1

[6] = biological target: T3, ELK4 (Homo sapiens, UniProt P28324-2 1-405); settings: protein: recombinant; tags: N-terminal GST; dsDNA, one strand shown
T3 sequence: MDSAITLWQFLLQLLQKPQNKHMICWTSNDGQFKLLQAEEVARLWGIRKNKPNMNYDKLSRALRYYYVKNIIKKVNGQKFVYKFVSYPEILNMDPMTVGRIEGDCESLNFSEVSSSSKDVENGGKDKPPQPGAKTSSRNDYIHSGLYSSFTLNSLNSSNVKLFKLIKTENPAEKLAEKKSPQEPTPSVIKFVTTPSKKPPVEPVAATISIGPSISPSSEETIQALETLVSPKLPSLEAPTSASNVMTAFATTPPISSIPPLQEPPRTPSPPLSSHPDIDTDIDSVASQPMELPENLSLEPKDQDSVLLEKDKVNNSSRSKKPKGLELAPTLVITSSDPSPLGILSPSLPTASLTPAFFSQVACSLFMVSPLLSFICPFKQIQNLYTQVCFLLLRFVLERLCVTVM
Method in brief: as §1

[7] = biological target: T4, ETV2 (Homo sapiens, UniProt O00321 1-342); settings: protein: recombinant; tags: N-terminal GST; dsDNA, one strand shown
T4 sequence: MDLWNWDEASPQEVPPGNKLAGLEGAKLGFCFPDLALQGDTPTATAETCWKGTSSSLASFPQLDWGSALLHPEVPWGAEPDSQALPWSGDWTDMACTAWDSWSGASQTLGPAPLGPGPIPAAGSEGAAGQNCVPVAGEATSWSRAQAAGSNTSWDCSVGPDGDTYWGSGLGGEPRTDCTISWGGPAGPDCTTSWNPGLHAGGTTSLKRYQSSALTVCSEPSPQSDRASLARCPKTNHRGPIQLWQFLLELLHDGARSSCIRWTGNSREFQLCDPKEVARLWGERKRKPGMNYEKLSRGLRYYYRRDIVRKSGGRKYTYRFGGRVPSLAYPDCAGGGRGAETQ
Method in brief: as §1

[8] = biological target: CRX (Homo sapiens, UniProt O43186 1-299); settings: protein: recombinant; tags: N-terminal GST; dsDNA, one strand shown
Sequence of CRX (O43186 whole entry): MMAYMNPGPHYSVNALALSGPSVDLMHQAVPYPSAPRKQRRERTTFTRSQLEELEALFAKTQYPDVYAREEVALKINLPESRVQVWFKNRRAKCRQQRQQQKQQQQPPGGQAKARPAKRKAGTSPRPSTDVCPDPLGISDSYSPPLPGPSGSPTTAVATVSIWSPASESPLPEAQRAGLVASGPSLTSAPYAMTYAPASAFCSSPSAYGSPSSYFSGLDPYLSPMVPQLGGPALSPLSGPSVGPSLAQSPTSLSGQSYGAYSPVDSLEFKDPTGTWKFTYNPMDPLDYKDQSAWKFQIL
Method in brief: as §1

[9] = biological target: ETV1 (Homo sapiens, UniProt P50549 1-477); settings: protein: recombinant; tags: N-terminal GST; dsDNA, one strand shown
Sequence of ETV1 (P50549 whole entry): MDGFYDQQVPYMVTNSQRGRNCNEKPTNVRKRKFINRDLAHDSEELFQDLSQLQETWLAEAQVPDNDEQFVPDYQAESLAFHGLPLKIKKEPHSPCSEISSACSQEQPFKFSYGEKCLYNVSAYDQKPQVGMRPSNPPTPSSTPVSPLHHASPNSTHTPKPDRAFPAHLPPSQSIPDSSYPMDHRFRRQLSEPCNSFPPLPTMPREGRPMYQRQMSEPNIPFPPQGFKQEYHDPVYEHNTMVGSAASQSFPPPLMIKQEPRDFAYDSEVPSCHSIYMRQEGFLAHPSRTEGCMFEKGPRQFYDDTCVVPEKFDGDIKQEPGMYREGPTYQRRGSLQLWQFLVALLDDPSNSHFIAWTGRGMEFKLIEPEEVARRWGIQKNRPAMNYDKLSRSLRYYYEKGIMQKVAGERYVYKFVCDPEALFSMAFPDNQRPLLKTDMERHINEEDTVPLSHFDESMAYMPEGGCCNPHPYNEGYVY
Method in brief: as §1

[10] = biological target: T5, ERF (Homo sapiens, UniProt P50548 1-548); settings: protein: recombinant; tags: N-terminal GST; dsDNA, one strand shown
T5 sequence: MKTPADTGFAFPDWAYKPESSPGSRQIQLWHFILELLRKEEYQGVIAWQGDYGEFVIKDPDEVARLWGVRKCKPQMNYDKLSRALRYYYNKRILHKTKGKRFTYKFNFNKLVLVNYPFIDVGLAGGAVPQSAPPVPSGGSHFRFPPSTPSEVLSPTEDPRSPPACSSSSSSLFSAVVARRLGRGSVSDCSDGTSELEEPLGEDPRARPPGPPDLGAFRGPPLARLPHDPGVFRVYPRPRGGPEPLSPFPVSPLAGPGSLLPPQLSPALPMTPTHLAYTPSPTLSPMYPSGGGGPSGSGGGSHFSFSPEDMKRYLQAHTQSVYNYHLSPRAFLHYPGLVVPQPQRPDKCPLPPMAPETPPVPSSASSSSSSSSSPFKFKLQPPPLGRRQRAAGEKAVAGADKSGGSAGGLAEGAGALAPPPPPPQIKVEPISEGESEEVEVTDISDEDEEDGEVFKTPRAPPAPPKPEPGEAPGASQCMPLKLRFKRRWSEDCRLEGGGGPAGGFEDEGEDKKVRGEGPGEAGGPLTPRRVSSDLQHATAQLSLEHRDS
Method in brief: as §1

[11] = biological target: T6, ETV3L (Homo sapiens, UniProt Q6ZN32 1-361); settings: protein: recombinant; tags: N-terminal GST; dsDNA, one strand shown
T6 sequence: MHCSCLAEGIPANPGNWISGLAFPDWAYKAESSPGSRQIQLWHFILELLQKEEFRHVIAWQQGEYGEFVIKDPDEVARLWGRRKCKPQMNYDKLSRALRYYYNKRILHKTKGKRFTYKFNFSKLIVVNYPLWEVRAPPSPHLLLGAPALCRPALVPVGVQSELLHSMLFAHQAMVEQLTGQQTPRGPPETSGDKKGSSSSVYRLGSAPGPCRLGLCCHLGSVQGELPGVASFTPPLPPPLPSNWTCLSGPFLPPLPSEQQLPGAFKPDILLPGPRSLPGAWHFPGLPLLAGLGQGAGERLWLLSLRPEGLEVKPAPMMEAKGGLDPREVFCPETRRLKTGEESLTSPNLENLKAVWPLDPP
Method in brief: as §1

[12] = biological target: T7, ETS2 (Homo sapiens, UniProt P15036 1-469); settings: protein: recombinant; tags: N-terminal GST; dsDNA, one strand shown
T7 sequence: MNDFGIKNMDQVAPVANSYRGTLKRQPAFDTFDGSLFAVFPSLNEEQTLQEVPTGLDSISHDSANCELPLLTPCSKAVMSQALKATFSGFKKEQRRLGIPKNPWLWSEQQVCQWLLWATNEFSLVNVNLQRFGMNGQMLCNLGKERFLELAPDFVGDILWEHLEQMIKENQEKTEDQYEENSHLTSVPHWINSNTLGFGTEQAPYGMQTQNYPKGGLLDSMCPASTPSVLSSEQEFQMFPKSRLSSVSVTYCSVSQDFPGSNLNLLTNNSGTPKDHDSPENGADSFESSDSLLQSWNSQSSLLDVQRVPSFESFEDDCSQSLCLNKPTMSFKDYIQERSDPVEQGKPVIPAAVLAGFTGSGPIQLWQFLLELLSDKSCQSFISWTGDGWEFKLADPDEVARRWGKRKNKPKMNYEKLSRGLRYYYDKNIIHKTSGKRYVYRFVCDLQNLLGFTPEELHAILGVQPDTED
Method in brief: as §1

[13] = biological target: T8, SPDEF (Homo sapiens, UniProt O95238 1-335); settings: protein: recombinant; tags: N-terminal GST; dsDNA, one strand shown
T8 sequence: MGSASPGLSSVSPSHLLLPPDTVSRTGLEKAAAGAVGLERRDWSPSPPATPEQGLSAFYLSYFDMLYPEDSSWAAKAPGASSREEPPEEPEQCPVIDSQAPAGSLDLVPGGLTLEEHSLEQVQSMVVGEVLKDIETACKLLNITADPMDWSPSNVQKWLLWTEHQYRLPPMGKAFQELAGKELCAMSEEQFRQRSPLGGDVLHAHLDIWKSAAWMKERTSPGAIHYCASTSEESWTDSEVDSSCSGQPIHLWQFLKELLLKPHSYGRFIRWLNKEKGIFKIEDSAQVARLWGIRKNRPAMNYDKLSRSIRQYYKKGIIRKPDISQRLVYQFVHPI
Method in brief: as §1

[14] = biological target: T9, ETV7 (Homo sapiens, UniProt Q9Y603 1-341); settings: protein: recombinant; tags: N-terminal GST; dsDNA, one strand shown
T9 sequence: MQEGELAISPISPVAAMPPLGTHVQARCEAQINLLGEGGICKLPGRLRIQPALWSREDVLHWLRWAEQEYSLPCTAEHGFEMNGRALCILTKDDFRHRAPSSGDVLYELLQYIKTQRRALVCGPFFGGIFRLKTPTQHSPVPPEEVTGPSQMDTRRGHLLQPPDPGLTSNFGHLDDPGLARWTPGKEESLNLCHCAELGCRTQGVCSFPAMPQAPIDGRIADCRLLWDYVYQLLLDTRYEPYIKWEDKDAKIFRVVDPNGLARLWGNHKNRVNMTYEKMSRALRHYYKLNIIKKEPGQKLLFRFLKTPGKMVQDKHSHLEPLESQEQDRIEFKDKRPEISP
Method in brief: as §1

[15] = biological target: T10, ETV3 (Homo sapiens, UniProt P41162-2 1-143); settings: protein: recombinant; tags: N-terminal GST; dsDNA, one strand shown
T10 sequence: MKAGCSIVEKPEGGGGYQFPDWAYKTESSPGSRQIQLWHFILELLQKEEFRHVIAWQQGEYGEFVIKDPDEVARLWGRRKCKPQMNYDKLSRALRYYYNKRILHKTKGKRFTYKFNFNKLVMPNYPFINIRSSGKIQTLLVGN
Method in brief: as §1

[16] = biological target: ETV6 (Homo sapiens, UniProt P41212 1-452); settings: protein: recombinant; tags: N-terminal GST; dsDNA, one strand shown
Sequence of ETV6 (P41212 whole entry): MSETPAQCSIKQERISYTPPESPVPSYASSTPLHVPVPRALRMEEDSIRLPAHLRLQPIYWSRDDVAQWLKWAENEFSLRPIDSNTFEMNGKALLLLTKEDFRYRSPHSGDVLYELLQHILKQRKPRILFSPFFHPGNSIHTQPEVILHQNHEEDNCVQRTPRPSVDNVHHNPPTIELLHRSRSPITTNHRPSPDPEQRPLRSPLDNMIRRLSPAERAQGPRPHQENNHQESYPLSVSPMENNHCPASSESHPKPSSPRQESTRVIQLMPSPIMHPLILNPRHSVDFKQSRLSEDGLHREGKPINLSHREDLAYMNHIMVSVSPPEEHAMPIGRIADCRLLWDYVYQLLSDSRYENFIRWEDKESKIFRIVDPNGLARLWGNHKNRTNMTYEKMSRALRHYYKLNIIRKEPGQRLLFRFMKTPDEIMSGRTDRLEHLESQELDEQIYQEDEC
Method in brief: as §1

[17] = biological target: T11, ELF5 (Homo sapiens, UniProt Q9UKW6-2 1-255); settings: protein: recombinant; tags: N-terminal GST; dsDNA, one strand shown
T11 sequence: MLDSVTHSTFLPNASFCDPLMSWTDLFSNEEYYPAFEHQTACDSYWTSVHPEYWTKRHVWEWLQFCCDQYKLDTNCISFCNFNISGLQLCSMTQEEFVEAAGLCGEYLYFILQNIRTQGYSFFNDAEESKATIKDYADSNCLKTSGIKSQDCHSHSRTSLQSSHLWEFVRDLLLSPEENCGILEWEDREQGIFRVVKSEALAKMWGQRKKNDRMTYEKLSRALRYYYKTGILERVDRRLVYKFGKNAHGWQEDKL
Method in brief: as §1

| Sequence | binding signal [1] | binding signal [2] | binding signal [3] | binding signal [4] | binding signal [5] | binding signal [6] | binding signal [7] | binding signal [8] | binding signal [9] | binding signal [10] | binding signal [11] | binding signal [12] | binding signal [13] | binding signal [14] | binding signal [15] | binding signal [16] | binding signal [17] |
| --- | --- | --- | --- | --- | --- | --- | --- | --- | --- | --- | --- | --- | --- | --- | --- | --- | --- |
| TCGATA | 1.05 fold enrichment (6-mer frequency, TF over GST control) | 1.07 fold enrichment (6-mer frequency, TF over GST control) | 1.35 fold enrichment (6-mer frequency, TF over GST control) | 1.28 fold enrichment (6-mer frequency, TF over GST control) | 1.15 fold enrichment (6-mer frequency, TF over GST control) | 1.16 fold enrichment (6-mer frequency, TF over GST control) | 1.16 fold enrichment (6-mer frequency, TF over GST control) | 1.24 fold enrichment (6-mer frequency, TF over GST control) | 1.03 fold enrichment (6-mer frequency, TF over GST control) | 1.24 fold enrichment (6-mer frequency, TF over GST control) | 1.13 fold enrichment (6-mer frequency, TF over GST control) | 1.06 fold enrichment (6-mer frequency, TF over GST control) | 1.07 fold enrichment (6-mer frequency, TF over GST control) | 1.07 fold enrichment (6-mer frequency, TF over GST control) | 1.11 fold enrichment (6-mer frequency, TF over GST control) | 1.01 fold enrichment (6-mer frequency, TF over GST control) |  |
| TATTAG | 1.02 fold enrichment (6-mer frequency, TF over GST control) | 1.04 fold enrichment (6-mer frequency, TF over GST control) | 1.42 fold enrichment (6-mer frequency, TF over GST control) | 1.13 fold enrichment (6-mer frequency, TF over GST control) | 1.05 fold enrichment (6-mer frequency, TF over GST control) | 1.04 fold enrichment (6-mer frequency, TF over GST control) | 1.23 fold enrichment (6-mer frequency, TF over GST control) | 1.94 fold enrichment (6-mer frequency, TF over GST control) | 1.12 fold enrichment (6-mer frequency, TF over GST control) | 1 fold enrichment (6-mer frequency, TF over GST control) | 1.04 fold enrichment (6-mer frequency, TF over GST control) | 1.06 fold enrichment (6-mer frequency, TF over GST control) | 1.06 fold enrichment (6-mer frequency, TF over GST control) | 1.03 fold enrichment (6-mer frequency, TF over GST control) | 1.05 fold enrichment (6-mer frequency, TF over GST control) | 1.05 fold enrichment (6-mer frequency, TF over GST control) | 1.06 fold enrichment (6-mer frequency, TF over GST control) |
